This is a sample that favours compounds with a hit; in the whole collection about 19% have one here.
S-ASM inh = blocks human secretory acid sphingomyelinase; P17405; 340,000 tested, 0.006% active; placental ASM, HMU-PC fluorogenic substrate, 60 min; Potency, µM (titrated, usually from 57.5 µM), for the others: top-dose activity change, negative = inhibition, most hits filed as inhibitors; note: potency is the fitted concentration of half-maximal effect
Target sequence (P17405 47-631 limits assumed): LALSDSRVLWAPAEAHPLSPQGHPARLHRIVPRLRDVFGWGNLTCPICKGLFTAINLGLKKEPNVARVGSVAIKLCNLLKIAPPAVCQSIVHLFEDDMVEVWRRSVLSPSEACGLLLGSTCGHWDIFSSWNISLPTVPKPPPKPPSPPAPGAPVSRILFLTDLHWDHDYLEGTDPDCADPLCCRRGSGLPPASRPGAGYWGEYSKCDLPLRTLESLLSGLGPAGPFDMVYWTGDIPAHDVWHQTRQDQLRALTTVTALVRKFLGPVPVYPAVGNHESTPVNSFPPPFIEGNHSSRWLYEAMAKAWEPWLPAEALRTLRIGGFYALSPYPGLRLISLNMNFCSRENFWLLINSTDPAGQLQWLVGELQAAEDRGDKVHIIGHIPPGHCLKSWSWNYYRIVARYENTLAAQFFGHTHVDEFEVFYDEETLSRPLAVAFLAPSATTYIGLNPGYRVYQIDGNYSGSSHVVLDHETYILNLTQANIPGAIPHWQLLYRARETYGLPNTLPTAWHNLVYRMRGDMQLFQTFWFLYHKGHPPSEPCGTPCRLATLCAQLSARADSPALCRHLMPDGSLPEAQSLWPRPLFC
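qHTS format. ASM enzyme prepared from human placenta hydrolyses the fluorogenic substrate HMU-PC0 (9 uM final) over 60 min at 37 °C after a 10 min compound preincubation.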
TDP1 cell CPT = DT40-hTDP1 cell growth loss with CPT | chicken DT40 Tdp1-/-;hTDP1 cells + 20 nM CPT, ATP luminescence, 48 h | Potency, µM (series often up to 46.2 µM), for the others: at the top dose activity change, negative = growth inhibition, hits mostly inhibitors | 420,000 tested, 12% active; note: potency is the fitted concentration of half-maximal effect; % is set by controls: 0 for no effect and ±100 for the full control effect; nearly all actives have a fitted effect of over 55% in size
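Chicken DT40 Tdp1-/- cells complemented with human TDP1, 400 cells/well, exposed to compounds plus 20 nM camptothecin for at least 48 h at 37 C; viability read as ATP content by CellTiter-Glo luminescence.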
TGFb inhibitor = TGF-b pathway inhibition; HepG2 CAGA-GFP TGF-b/SMAD3 reporter, GFP fluorescence, 18 h; TGF-beta stimulated, 500 pg/mL final; Potency, µM (titrated, usually from 46.1 µM), for inactives: at the top dose activity, negative = inhibition, usual class: inhibitors; 410,000 tested, 1.2% active; AID 588855; note: potency is the fitted concentration of half-maximal effect; % is set by controls: 0 for no effect and ±100 for the full control effect; nearly all actives have a fitted effect of over 65% in size
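HEPG2 CAGA-GFP reporter cells (1000/well, DMEM with 1% FBS) received compounds, then recombinant TGF-beta at 500 pg/mL final for 18 hours at 37 degrees C. Per-cell GFP summed per well was normalised to unstimulated and stimulated DMSO controls before curve fitting.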
IL-1B inflam inh = blocks inflammasome-driven IL-1 beta release. THP-1 LPS/ATP IL-1B secretion, AlphaLISA, 16 h; stronger effect = lower value. activity change, % at 57.5 µM. 360,000 tested, 4.7% active; in the data active = activity change below about -50%; inconclusive = mostly about -30% to -49%; note: % is set by controls: 0 for no effect and ±100 for the full control effect
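THP-1 cells pretreated 1 hr with compounds (up to 57.5 uM final), then stimulated with LPS (250 ng/mL final) plus ATP (1.25 mM final); secreted IL-1B measured by AlphaLISA after 16 hr, decreased signal indicating inhibition.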
DT40 TDP1 no CPT = qHTS for Inhibitors of human tyrosyl-DNA phosphodiesterase 1 (TDP1): qHTS in cells in absence of CPT; DT40 Tdp1-/- hTDP1 cells, no CPT, ATP luminescence, 48 h; Potency, µM (series often up to 46.2 µM), without a hit: at the top dose activity change, negative = growth inhibition, hits mostly inhibitors; 420,000 tested, 15% active; AID 686978, 2013; note: potency is the fitted concentration of half-maximal effect; % is set by controls: 0 for no effect and ±100 for the full control effect; nearly all actives have a fitted effect of over 55% in size
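Stably hTDP1-transfected Tdp1-null chicken DT40 cells were treated with library compounds minus camptothecin and grown for at least 48 hr at 37 °C, after which cellular ATP was quantified by luminescence.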
HepG2 viability = kills HepG2 cells in TGF-b inhibitor counter-screen | HepG2 CAGA-GFP viability, ATP luminescence, 18 h | 410,000 tested, 0.76% active | AID 588856 | Potency, µM (series often up to 46.1 µM), inactives show top-dose activity change, negative = cytotoxicity, most hits filed as cytotoxic; note: potency is the fitted concentration of half-maximal effect
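HepG2 CAGA-GFP cells (1000/well, DMEM with 1% FBS) received compound, then TGF-beta at 500 pg/mL final, and were incubated 18 hours at 37 degrees C. Viability was read by CellTiter-Glo luminescence. Media-only wells were set as complete cell-killing and DMSO as no toxicity.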
The depositor's hits bear a star. Unless noted, calls come from the whole dose curve; as a rule, active = well fitted curve in the direction sought with a large enough effect; inconclusive = small, poorly fitted or top-dose-only effect, or another doubt; inactive = no such curve, though single readings can be large; an effect the other way counts as inactive or inconclusive.

What do the screens show for `COc1cc(C2C(=O)N(C3CCCCC3)CC(=O)N2Cc2ccc(C)cc2)ccc1OC(C)C` (stereo not given)?
TDP1 cell CPT: inconclusive; TGFb inhibitor: 11%; DT40 TDP1 no CPT: inconclusive; HepG2 viability: -3%

What do the screens show for `O=C(Nc1cccc(-c2cnc3ccccc3n2)c1)c1ccncc1`?
S-ASM inh: -2%; TDP1 cell CPT: inconclusive; TGFb inhibitor: -1%; IL-1B inflam inh: 69; DT40 TDP1 no CPT: 5.8µM*; HepG2 viability: 13%

Results for CC(C)CCN1C(=O)N(c2ccccc2)C(=O)C1CC(=O)Nc1ccc(Cl)cc1 (stereo not given) ?
TDP1 cell CPT: inconclusive; TGFb inhibitor: inconclusive; DT40 TDP1 no CPT: inconclusive; HepG2 viability: -47%

How did COC(=O)c1ccc(COC(=O)c2ccc(CO)cc2)o1 do in these assays?
S-ASM inh: -1%; TDP1 cell CPT: 1%; TGFb inhibitor: -6%; IL-1B inflam inh: 8; DT40 TDP1 no CPT: 3%; HepG2 viability: -12%

How did O=C1C=C(c2cccc(OCc3ccccc3)c2)C[C@@H](c2ccc3c(c2)OCO3)C1 do in these assays?
S-ASM inh: -6%; TDP1 cell CPT: -29%; TGFb inhibitor: 10%; IL-1B inflam inh: -25; DT40 TDP1 no CPT: -20%; HepG2 viability: -1%

Results for CC1(C)Oc2ccc3ccc(=O)oc3c2C[C@H]1O[C@@H]1O[C@H](CO)[C@@H](O)[C@H](O)[C@H]1O ?
S-ASM inh: 18%; TDP1 cell CPT: -12%; TGFb inhibitor: -8%; IL-1B inflam inh: 59; DT40 TDP1 no CPT: 2%; HepG2 viability: -2%

How did CC(C)(C)OC(=O)N1CCC(c2c(C(=O)NCCN3CCOCC3)cnn2-c2ccc(F)cc2)CC1 do in these assays?
TDP1 cell CPT: inconclusive; TGFb inhibitor: -23%; DT40 TDP1 no CPT: inconclusive; HepG2 viability: -10%

What do the screens show for `O=C(NC(c1ccc(-c2ccccc2)cc1)c1cnccn1)C1CCN(CCCOc2ccccc2)CC1` (stereo not given)?
TDP1 cell CPT: 23µM*; TGFb inhibitor: inconclusive; IL-1B inflam inh: -21; DT40 TDP1 no CPT: 13µM*; HepG2 viability: -97%

Results for O=[N+]([O-])c1cccc(COc2ccc(CN3CCCC3)cc2)c1 ?
S-ASM inh: 0%; TDP1 cell CPT: inconclusive; TGFb inhibitor: -4%; IL-1B inflam inh: -18; DT40 TDP1 no CPT: inconclusive; HepG2 viability: -54%

What do the screens show for `COc1cc2c3nc4n(c(=O)c3n(CC(=O)N3CCCC3)c2cc1OC)CCS4`?
S-ASM inh: -19%; TDP1 cell CPT: -1%; TGFb inhibitor: -3%; IL-1B inflam inh: -5; DT40 TDP1 no CPT: -6%; HepG2 viability: -1%

How did CC(C)NC(=O)[C@@H]1C[C@@H](Sc2ccccn2)CN1C1CCN(C)CC1 do in these assays?
TDP1 cell CPT: 6%; DT40 TDP1 no CPT: -10%

What do the screens show for `COCCN1C(=O)N[C@@H](c2cccc(C(F)(F)F)c2)[C@H](C(C)=O)[C@H]1C`?
S-ASM inh: 3%; TDP1 cell CPT: -22%; TGFb inhibitor: inconclusive; IL-1B inflam inh: 11; DT40 TDP1 no CPT: -23%; HepG2 viability: 18µM*

How did C=CC[C@@H](CC(=O)N(CCO)Cc1ccccc1)C(=O)N[C@H](COC(=O)[C@@H](CC=C)CC(=O)OC(C)(C)C)C(C)(C)C do in these assays?
S-ASM inh: -1%; TDP1 cell CPT: inconclusive; TGFb inhibitor: -30%; IL-1B inflam inh: -58*; DT40 TDP1 no CPT: inconclusive; HepG2 viability: -15%

What do the screens show for `COc1ccc(C2=CC(=O)CC(c3ccc(F)cc3)C2)cn1` (stereo not given)?
S-ASM inh: -2%; TDP1 cell CPT: 15µM*; TGFb inhibitor: -25%; IL-1B inflam inh: -16; DT40 TDP1 no CPT: inconclusive; HepG2 viability: -3%

How did CC(=O)C1=C(c2ccccc2)NC(=O)NC1c1ccc(O)c(O)c1 (stereo not given) do in these assays?
S-ASM inh: -1%; TDP1 cell CPT: 2%; TGFb inhibitor: 22%; IL-1B inflam inh: 19; DT40 TDP1 no CPT: -9%; HepG2 viability: 3%

How did CCCc1nc2oc3c(NCCCN(C)C)ncnc3c2c2c1CCCC2 do in these assays?
S-ASM inh: -14%; TDP1 cell CPT: inconclusive; TGFb inhibitor: inconclusive; DT40 TDP1 no CPT: inconclusive; HepG2 viability: -160%

How did CCOC(=O)C(=CNc1nc(-c2ccc3ccccc3c2)cs1)C(=O)OCC do in these assays?
S-ASM inh: 21%; TDP1 cell CPT: inconclusive; TGFb inhibitor: -5%; IL-1B inflam inh: -19; DT40 TDP1 no CPT: inconclusive; HepG2 viability: -23%

Results for O=c1cc(N=Nc2ccc(Cl)cc2)[nH]c(=O)[nH]1 ?
S-ASM inh: 2%; TDP1 cell CPT: 0.52µM*; TGFb inhibitor: 2%; IL-1B inflam inh: -99*; DT40 TDP1 no CPT: 0.92µM*; HepG2 viability: -48%

Results for COc1ccc(N2CCN(C(=O)CSc3nc4c(c(=O)n(C)c(=O)n4C)n3C(C)C)CC2)cc1 ?
S-ASM inh: -4%; TDP1 cell CPT: 18µM*; TGFb inhibitor: 0%; IL-1B inflam inh: -21; DT40 TDP1 no CPT: inconclusive; HepG2 viability: -2%

What do the screens show for `Cc1oc2c(C)c3oc(=O)c(CC(=O)N4CCCCC4)c(C)c3cc2c1C`?
TDP1 cell CPT: 21µM*; TGFb inhibitor: -16%; DT40 TDP1 no CPT: 21µM*; HepG2 viability: -1%

Results for Cn1c(CNC(=O)CNS(=O)(=O)c2ccc(Br)cc2)cc(=O)n(C)c1=O ?
S-ASM inh: -1%; TDP1 cell CPT: -11%; TGFb inhibitor: 4%; IL-1B inflam inh: 8; DT40 TDP1 no CPT: 0%; HepG2 viability: 2%

Results for Cc1noc(C)c1COC(=O)c1cc(C)n(-c2ccccc2)c1C ?
S-ASM inh: 0%; TDP1 cell CPT: inconclusive; TGFb inhibitor: 1%; IL-1B inflam inh: inconclusive; DT40 TDP1 no CPT: 21µM*; HepG2 viability: -15%

What do the screens show for `O=C(NC1CCN(S(=O)(=O)c2ccc(F)cc2)CC1)c1ccc(F)cc1`?
S-ASM inh: 1%; TDP1 cell CPT: -1%; TGFb inhibitor: -25%; IL-1B inflam inh: -54*; DT40 TDP1 no CPT: 5%; HepG2 viability: -33%

What do the screens show for `Cc1cc(C)c(S(=O)(=O)NCC(c2cccs2)S(=O)(=O)c2ccccc2)c(C)c1` (stereo not given)?
TDP1 cell CPT: 1.2µM*; TGFb inhibitor: 5.6µM*; DT40 TDP1 no CPT: 4.1µM*; HepG2 viability: 6.3µM*

What do the screens show for `COc1ccc(NC(=O)COC(=O)c2ccc(C)c(S(=O)(=O)N3CCCCC3)c2)cc1`?
S-ASM inh: -3%; TDP1 cell CPT: inconclusive; TGFb inhibitor: -3%; IL-1B inflam inh: 0; DT40 TDP1 no CPT: inconclusive; HepG2 viability: -58%

Screening data as filed in PubChem.
